Assay outcomes (PubChem)
Rows were chosen to be rich in hits. Some 19% of all compounds tested hit in one or more screens of this group.
Pf growth 96h: P. falciparum growth inhibition at 96 hour, primary screen for plastid delayed-death inhibitors; hit rate 6.9% among 320,000; Potency, µM (series often up to 28.7 µM), usual class: inhibitors; P. falciparum luciferase reporter growth, 96 h
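Two parasite generations (96 h, 37 C, 5% CO2) of compound exposure in infected erythrocytes (0.05% parasitemia, 2% hematocrit). Luciferase-reporter P. falciparum; decreased luminescence indicates inhibited growth, aimed at apicoplast-acting delayed death.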
LASV entry inh: blocks Lassa virus binding to or entry into cells | Lassa virus pseudotype entry inhibition, cell reporter | Potency, µM (series often up to 37.9 µM), most hits filed as inhibitors | hit rate 1.2% among 300,000 | AID 540256; calls by dose curve; tested in HEK293 cells; also: nearly all actives have a fitted effect of over 50% in size
Shiga inhibitor: Shiga toxin inhibition; Vero cells, Shiga toxin protein synthesis inhibition reporter; inhibition, % at 38.7 µM; hit rate 9.2% among 290,000; in the data active = inhibition mostly above about 28%, no sharp cut-off; inactive = mostly below about 43%
Cycloheximide cs: affects cycloheximide protein synthesis inhibition readout, counter-screen; cell reporter, cycloheximide protein synthesis inhibition counterscreen; max response, %; hit rate 12% among 300,000; AID 2314; in the data active = max response mostly above about 13%, no sharp cut-off; inactive = mostly below about 14%; also: read at 38.3 µM for the half of the compounds with a filed dose
MARV entry inh: Marburg virus entry inhibition | Marburg virus pseudotyped entry inhibition, cell reporter | Potency, µM (top dose mostly 37.8 µM), most hits filed as inhibitors | hit rate 1.8% among 300,000 | AID 540276; calls by dose curve; tested in HEK293 cells
Pf growth 48h: P. falciparum growth inhibition at 48 hours (one generation); P. falciparum luciferase growth in erythrocytes, 48 h; hit rate 5.9% among 310,000; AID 504832; Potency, µM (doses to about 28.7 µM), actives largely listed as inhibitors
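Compounds are pin-transferred into medium, infected erythrocytes (2% hematocrit, 0.1% parasitemia final) are added, and plates sit one parasite generation at 37 C in 5% CO2. Detection reagent is then added and luminescence measured.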
Hits are given with their value; n = inactive; u = inconclusive; x = not tested or not shown; + = active, no number; [ ] = another dose, or the depositor's remark. Unless noted, calls follow the shape of the dose curve; as a rule, active = well fitted inhibition curve with a large enough effect; inconclusive = small, poorly fitted or top-dose-only effect, or another doubt; inactive = no such curve, though single readings can be large or run the other way.

SMILES	Pf growth 96h	LASV entry inh	Shiga inhibitor	Cycloheximide cs	MARV entry inh	Pf growth 48h
O=C(COc1ccc(F)cc1Br)Nc1ccccc1N1CCOCC1	u	n	x	x	u	10.4µM
N#Cc1cnn2cc(-c3ncc(C(F)(F)F)cc3Cl)cnc12	u	n	n	29	n	u
COc1cc(SC)ccc1C(=O)Nc1ccc(S(=O)(=O)N2CCCC2)cc1	x	n	n	n	n	x
O=C1OCC(CO)(CO)N=C1NNc1ccccc1[N+](=O)[O-]	u	x	57.8	42.8	x	u
COCCn1c(N)c(N(Cc2ccccc2)C(=O)CN2C(=O)NC(C)(c3ccccc3)C2=O)c(=O)[nH]c1=O (centres undefined)	n	n	n	n	n	n
O=C(Nc1ccc2c(c1)OCO2)c1ccccc1	n	u	87	53	u	n
Cc1ccc(NC(=O)CN2C(=O)S/C(=C\c3ccc(C(=O)O)cc3)C2=O)cc1	14.7µM	x	x	n	x	n
O=C(NCc1ccco1)C1CCN(C(=O)Cc2ccccc2)CC1	x	n	n	n	n	n
C=CCn1c(SCc2cc(C(C)=O)ccc2OCC)nc2ccccc2c1=O	5.9µM	u	n	n	u	u
CCOC(=O)c1cc(NC(=O)c2ccc(C)cc2)c(=O)oc1-c1ccccc1	n	n	n	n	n	n
CCCCC(=O)Nc1sc2c(c1C(N)=O)CCC2	x	n	45.4	31.7	n	n
COc1ccc(-c2nc(SC)n(S(=O)(=O)c3ccccc3)n2)cc1	x	u	96	28	u	n
O=C(CCC1CCCC1)N=C1SC2CS(=O)(=O)CC2N1c1ccccc1F (centres undefined)	u	x	n	n	x	u
Cc1ccc(NC(=O)CSc2nc(O)cc(=O)n2C)cc1	n	n	n	n	n	n
Cn1c(NCc2ccc(Cl)cc2)nc2ccccc21	n	n	56	38	u	n
Nn1c(SCC(=O)NCCC2=CCCCC2)nnc1-c1cccnc1	n	n	x	x	n	n
CCOC(=O)c1nc(Nc2ccc(OC)cc2)c2ccccc2n1	u	u	47.3	24.2	u	n
Cc1cc(C)nc(SCc2ccc(Cl)cc2)n1	u	n	n	n	n	n
Cc1cc(C)n(CC(O)COc2ccc(C(C)C)c(C)c2)n1 (centres undefined)	n	n	x	n	n	n
Cn1c(SCC(=O)NC2CCCCC2)nnc1-c1ccccn1	n	x	n	n	x	n
COC(=O)c1ccc(/C=N/NC(=S)NC(C)C)cc1	u	x	n	n	x	n
O=C(N/N=C/c1cc2ccccc2nc1Cl)[C@H]1C[C@@H]1c1ccccc1	1.65µM	0.366µM	n	n	u	2.62µM
COc1cc(C2OCC3C(c4cc(OC)c(OC)c(OC)c4)OCC23)cc(OC)c1OC (centres undefined)	n	x	n	n	x	u
CCN1N=C(c2ccccc2)Cn2c1nc1ccccc12	6.6µM	n	n	n	n	x
COc1ccccc1C(=O)NCC(=O)N1CCN(S(=O)(=O)c2ccc3c(c2)OCCO3)CC1	n	n	x	x	n	u
SMILES	Pf growth 96h	LASV entry inh	Shiga inhibitor	Cycloheximide cs	MARV entry inh	Pf growth 48h
Cc1cc(C)c(C)c(OCC(O)CN2CCN(c3ccccn3)CC2)c1 (centres undefined)	n	n	n	n	n	n
COc1ccc(CCN=C(N)NS(=O)(=O)c2ccc(F)cc2)cc1	n	u	n	n	n	n
O=C1CS/C(=C\[N+](=O)[O-])N1c1ccc(OC(F)(F)F)cc1	n	n	n	n	n	n
Cc1ccc2nc(Cc3ccc(N)cc3)[nH]c2c1	n	n	75	20	u	n
Cc1ccc2oc(C(=O)NCCC3CCCCO3)c(C)c2c1 (centres undefined)	u	u	63	26	u	n
O=C(/C=C/c1ccc2c(c1)OCO2)c1ccc[nH]1	n	u	+	79	u	n
Cn1c(=O)n(C)c2cc(/C=N/NC(=S)NCc3ccccc3)ccc21	n	n	n	n	u	n
C/C(=N\NC(=O)c1ccc(NS(=O)(=O)c2cccs2)cc1)c1ccncc1	n[5.75 µM]	x	n	n	n	n[5.75 µM]
C=CCOc1ccc(/C(O)=C2/C(=O)C(=O)N(CCCn3ccnc3)C2c2cccs2)cc1 (centres undefined)	u	n	137.3	48.8	n	n
CCOc1ccc(NC(=O)CN2CCN(CC(=O)Nc3ccc(OC)cc3OC)CC2)cc1	u	n	n	n	n	u
COc1ccc(C)cc1-n1nnnc1SCC(=O)NC1CCCC1	n	n	x	x	n	u
CCC(=O)Nc1cc(=O)[nH]c2nc(-c3ccc(Cl)cc3)nn12	u	x	n	n	x	0.26µM
O=C(Nc1ccc(N2CCN(C(=O)c3ccccc3)CC2)cc1)c1cc([N+](=O)[O-])ccc1N1CCOCC1	n	n	n	n	0.63µM	n
Cc1ccc(C)c(S(=O)(=O)N2CCCC2CNC(=O)C(=O)NC2CC2)c1 (centres undefined)	n	n	x	x	n	u
Cc1ccc(/C=N/n2c(-c3cccs3)n[nH]c2=S)cc1	n	n	n	n	u	n
C[C@H](NC(=O)[C@@H]1CSC2c3ccccc3C(=O)N21)C(=O)NCc1c(F)cccc1Cl (some centres undefined)	11.7µM	x	n	n	x	u
O=C(N/N=C/c1cc([N+](=O)[O-])ccc1O)C12CC3CC(CC(C3)C1)C2	n	x	n	25.1	x	8.28µM
CCOC(=O)C1=C(C)NC(=O)NC1c1ccccc1OCc1c(F)cccc1Cl (centres undefined)	x	u	n	n	u	u
COc1ccccc1NC(=O)C(=O)N1CCCC1	u	n	60.4	18.8	u	n
COc1cc(Cl)ccc1OCc1cc(C(=O)N(C)Cc2cn(C)nc2C)no1	n	n	n	n	n	n
CCCC(=O)OC(C(Cl)(Cl)Cl)P(=O)(OC)OC (centres undefined)	n	x	x	x	x	n
CC(=O)OC1CCC2(C)C3CCC4(C)C(OC(C)=O)CCC4C3C(C)C2(O)C1 (centres undefined)	x	n	x	x	n	x
CC1CCN(C2=NC(=O)/C(=C/c3ccccc3F)S2)CC1	n	u	68	38	u	n[0.00184 µM]
Cc1cccc(N2CCN(c3ncnc4onc(C)c34)CC2)c1C	x	n	x	x	x	x
Cc1ccc(NC(=S)NCc2ccccc2)cc1[N+](=O)[O-]	u	15.8µM	n	n	7.08µM	n
SMILES	Pf growth 96h	LASV entry inh	Shiga inhibitor	Cycloheximide cs	MARV entry inh	Pf growth 48h
CCNC(=O)CC1S/C(=N/N=C(\C)c2ccccc2)NC1=O (centres undefined)	n	x	n	n	x	n
Cc1nnc(SC(C)C(=O)Nc2ccc3c(c2)OCCO3)s1 (centres undefined)	10µM	n	n	n	n	n
CCN(CC)CCNC(C(=O)Nc1cc(C(F)(F)F)ccc1Cl)c1ccccc1 (centres undefined)	u	n	n	n	u	n
CCOc1cc(/C=N/O)ccc1OCC(=O)Nc1cccc(C)c1	n	u	41	31	n	n
O=C(CCC1COc2ccccc2O1)NCc1ccccc1 (centres undefined)	3.7µM	u	n	n	n	x
c1ccc(Nc2ncnc3c2oc2ccccc23)cc1	n	n	121.3	66.4	n	n
